In PubChem BioAssay (NCI):
Compounds without any hit were thinned out: in the full panel of roughly 83,000, 20% have a hit.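 The endpoint reported here, percent growth, reads 100 for growth as untreated, 0 for no net growth and -100 for all cells dead.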 Calls of active or inactive are those of the source. How the source made its calls: active means growth percent below 10; inactive means the rest.

Columns and labels:
Assay in all cases: NCI-60 one-dose screen, 48 h (100 = growth as untreated, 0 = no growth, -100 = all killed)
Details in all cases: 10 µM unless noted
NCI-H23 lung = test system: NCI-H23 lung
NCI-H226 lung = test system: NCI-H226 lung
NCI-H322M lung = test system: NCI-H322M lung
HOP-62 NSCLC = test system: HOP-62 NSCLC
NCI-H460 lung = test system: NCI-H460 lung
HOP-92 NSCLC = test system: HOP-92 NSCLC
NCI-H522 lung = test system: NCI-H522 lung
A549/ATCC NSCLC = test system: A549/ATCC NSCLC
786-0 renal = test system: 786-0 renal
COLO 205 colon = test system: COLO 205 colon

Measured: growth

Nc1cc2nc3ccccc3sc-2cc1=O
inactive: NCI-H23 lung 50% | NCI-H226 lung 84.4% | NCI-H322M lung 93.8% | HOP-62 NSCLC 63.9% | NCI-H460 lung 75% | HOP-92 NSCLC 101% | NCI-H522 lung 66% | A549/ATCC NSCLC 27.3% | 786-0 renal 97.7% | COLO 205 colon 104%

c1ccc(Sc2ncnc3ccccc23)cc1
inactive: NCI-H23 lung 70.2% | NCI-H226 lung 82.2% | NCI-H322M lung 79.9% | HOP-62 NSCLC 99.4% | NCI-H460 lung 89.9% | HOP-92 NSCLC 48.9% | NCI-H522 lung 82.8% | A549/ATCC NSCLC 90.4% | 786-0 renal 87.6% | COLO 205 colon 108%

O=C1Nc2ccc(Br)cc2C12CC(c1ccccc1)=NN2 (stereo not given)
inactive: NCI-H23 lung 58.7% | NCI-H226 lung 57.3% | NCI-H322M lung 35.2% | HOP-62 NSCLC 51.6% | NCI-H460 lung 18.1% | HOP-92 NSCLC 58.2% | NCI-H522 lung 20% | A549/ATCC NSCLC 31.6% | 786-0 renal 46.8% | COLO 205 colon 30.5%

Nc1cccc(NC(=O)C(=O)Nc2cccc(N)c2)c1
inactive: NCI-H23 lung 105% | NCI-H226 lung 93.6% | NCI-H322M lung 109% | HOP-62 NSCLC 96.1% | NCI-H460 lung 117% | HOP-92 NSCLC 89.8% | NCI-H522 lung 91.7% | A549/ATCC NSCLC 97.1% | 786-0 renal 68.5% | COLO 205 colon 127%

COc1ccc(CNc2nccnn2)cc1
inactive: NCI-H23 lung 94.6% | NCI-H226 lung 92% | NCI-H322M lung 103% | HOP-62 NSCLC 98.6% | NCI-H460 lung 106% | HOP-92 NSCLC 108% | NCI-H522 lung 85.4% | A549/ATCC NSCLC 96.9% | 786-0 renal 107% | COLO 205 colon 95%

CC1CN(C(C)C)C(=S)N(c2ccccc2)C1=O (stereo not given)
inactive: NCI-H23 lung 94.6% | NCI-H226 lung 106% | NCI-H322M lung 101% | HOP-62 NSCLC 85.7% | NCI-H460 lung 105% | HOP-92 NSCLC 107% | NCI-H522 lung 87% | A549/ATCC NSCLC 101% | 786-0 renal 96.2% | COLO 205 colon 157%

CCCCCCNC(=O)Oc1ccc(/C(=C(\C)c2ccccc2)c2ccc(OCCN(CC)CC)cc2)cc1
inactive: NCI-H23 lung 69.6% | NCI-H226 lung 82.6% | NCI-H322M lung 90% | HOP-62 NSCLC 83.2% | HOP-92 NSCLC 39.1% | NCI-H522 lung 47.8% | A549/ATCC NSCLC 49.9% | 786-0 renal 44.7%
active: NCI-H460 lung 7.03% | COLO 205 colon -4.77%

CCOC(=O)c1c2c(n3ccc(NC(=O)CCN(CC)CC)cc13)C(=O)c1ncccc1C2=O
active: NCI-H23 lung 0.0285% | NCI-H460 lung -20.4% | NCI-H522 lung 6.16%
inactive: NCI-H226 lung 75.1% | NCI-H322M lung 73.4% | HOP-62 NSCLC 31.4% | HOP-92 NSCLC 82.1% | A549/ATCC NSCLC 36.2% | 786-0 renal 50.1% | COLO 205 colon 54.1%

O=C(/C=C/c1ccc(B(O)O)cc1)/C=C/c1ccc(B(O)O)cc1
active: 786-0 renal -72.5%
inactive: NCI-H23 lung 62.4% | NCI-H226 lung 78.1% | NCI-H322M lung 80.9% | HOP-62 NSCLC 105% | NCI-H460 lung 57.5% | HOP-92 NSCLC 82.6% | NCI-H522 lung 72.4% | A549/ATCC NSCLC 41.4% | COLO 205 colon 36.8%

Cc1cc2c(cc1C)NC1=C(N2)OC(c2c3ccccc3cc3ccccc23)C1=O (stereo not given)
active: NCI-H460 lung 2.12% | NCI-H522 lung -5.18% | COLO 205 colon -40.7%
inactive: NCI-H23 lung 15.2% | NCI-H226 lung 52% | NCI-H322M lung 45.9% | HOP-62 NSCLC 31.9% | HOP-92 NSCLC 71.9% | A549/ATCC NSCLC 26.7% | 786-0 renal 29.9%

C#Cc1nc(Nc2cc(C)[nH]n2)c2ccccc2n1
active: NCI-H23 lung -19.4% | NCI-H226 lung -63.3% | NCI-H322M lung -18.2% | HOP-62 NSCLC -61.2% | NCI-H460 lung -36.7% | HOP-92 NSCLC -46.3% | NCI-H522 lung -72.7% | A549/ATCC NSCLC -35.7% | 786-0 renal -60.7% | COLO 205 colon -56.6%

NC(=S)N/N=C/c1cc(-c2cccc(N)c2)ccn1
active: NCI-H322M lung 8.21% | HOP-62 NSCLC 5.98% | NCI-H460 lung 5.59% | NCI-H522 lung -17.3%
inactive: NCI-H23 lung 23.1% | NCI-H226 lung 16.5% | HOP-92 NSCLC 39.7% | A549/ATCC NSCLC 21.7% | 786-0 renal 31.4% | COLO 205 colon 25.5%

O=C1C=CC(=O)c2c1nc1n2CCCC1
inactive: NCI-H23 lung 39.2% | NCI-H226 lung 95% | NCI-H322M lung 29.8% | HOP-62 NSCLC 80% | NCI-H460 lung 24.6% | HOP-92 NSCLC 132% | NCI-H522 lung 72.5% | A549/ATCC NSCLC 41.6% | 786-0 renal 93.3% | COLO 205 colon 33.2%

O=C(CCN1CCOCC1)Nc1ccc(Cn2nnc3c2C(=O)c2nnn(Cc4ccc(NC(=O)CCN5CCOCC5)cc4)c2C3=O)cc1
active: NCI-H23 lung -20.9% | HOP-92 NSCLC -20% | NCI-H522 lung -28.9% | COLO 205 colon -73.8%
inactive: NCI-H226 lung 86.5% | NCI-H322M lung 10% | HOP-62 NSCLC 70.9% | NCI-H460 lung 13.3% | A549/ATCC NSCLC 84.8% | 786-0 renal 98.5%
